Here are results for 49 compounds from PubChem BioAssay AID504444 (National Center for Advancing Translational Sciences (NCATS), 2011).

Molecules are shown by their SMILES. About 7,500 (2.1%) of roughly 360,000 compounds were called active. Another 20% or so got no clear call; they are omitted. This is one part of a sample in which actives are shown more often than they occur. Calls come from the whole dose curve; as a rule, active = well fitted inhibition curve with a large enough effect; inconclusive = small, poorly fitted or top-dose-only effect, or effect the other way; inactive = flat fitted curve, though single readings scatter.
% is set by controls: 0 for no effect and ±100 for the full control effect; potency is the fitted concentration of half-maximal effect.

The assay can be described thus: Nrf2 qHTS screen for inhibitors. Note: nearly all actives have a fitted effect of over 60% in size. The following applies: A549 ARE-Fluc reporter, luciferase luminescence, 18-24 h; series mostly up to 46 µM; activity change, negative = inhibition: at the top concentration. The gist of the method:
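Cells were seeded and rested 2 h, then exposed to compounds for 18-24 h. CellTiter-Fluor was read first as a viability measure. BugLite was added 15 min before the final luminescent read of ARE-luciferase activity in A549 cells.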
Regarding `COC(=O)Cc1c(-c2[nH]c3ccccc3c2CC(=O)OC)[nH]c2ccccc12`, the “activity change, negative = inhibition” value is 5.69% (inactive).
Same read-out and setting: to `CN1CCN(S(=O)(=O)c2cccc(C(=O)O)c2)CC1` belongs 8.01% (inactive); to `CN(C)C(=O)CCc1ccc2c3c([nH]c2c1)[C@]1(CCc2ccccc2)[C@@H](C(=O)N2CCCCC2)C[C@H](CC(=O)NCCC2=CCCCC2)C(=O)N1CC3`, 0.72% (inactive).
Same read-out and setting: next, `Cn1c(=O)c2c(nc(NCCc3ccccc3)n2Cc2ccccc2Br)n(C)c1=O`: -3.57% (inactive); `O=C(Cn1cc(SCc2ccccc2)c2ccccc21)N1CCCCC1`: 4.37% (inactive); `CCc1ccc(C2C(C(=O)Nc3ccccc3)=C(C)Nc3c(C(=O)Nc4ccc(C)cc4)cnn32)cc1` (centres undefined): -7.44% (inactive).
Still for that read-out and setting: next, `COc1ccc(C(=O)COC(=O)CN2C(=O)C3CC=CCC3C2=O)c(OC)c1` (centres undefined): 1.38% (inactive).
As for `CCn1c(O)c(N=NC(=O)c2cccc(S(=O)(=O)N3CCCCC3)c2)c2ccccc21`, the Potency is 20.6 µM (active).
With `Cc1ccc(N2CCN(C3=NC(=O)/C(=C\c4cccs4)S3)CC2)cc1`, the “activity change, negative = inhibition” value was -1.2% (inactive).
Regarding `Cc1cccc(N2CCN(C(=O)c3cccc(N4C(=O)C5C6C=CC(C6)C5C4=O)c3)CC2)c1C` (centres undefined), the Potency was 18.4 µM (active).
As to `O=C(CSc1nnc(-c2ccccc2F)o1)Nc1cccc(C(F)(F)F)c1`, the “activity change, negative = inhibition” value was 9.58% (inactive).
Turning to `CC[N+]1(CC)CC2=Cc3ccccc3CC2C1` (centres undefined), the Potency is 23.1 µM (active).
Turning to `COc1ccc(NC(=O)CN(C)C(=O)c2cccc(S(=O)(=O)N3CCN(c4ccccc4)CC3)c2)cc1`, the Potency was 16.4 µM (active).
Consider `CC(C)=C1SC(N2CCN(c3ccc(C)c(Cl)c3)CC2)=NC1=O`, for which the “activity change, negative = inhibition” value was -13.3% (inactive).
The same measure, in the same setting: next, `CC(=O)c1ccc(N2CCN(C(=O)c3ccc(Cl)c(S(=O)(=O)NC4CC4)c3)CC2)c(F)c1`: -4.28% (inactive).
As for `O=S(=O)(c1ccc(SCc2ccc(Br)cc2)nc1)N1CCOCC1`, the “activity change, negative = inhibition” value was -4.56% (inactive).
For the compound `COc1cccc(/C=N/NC(=O)c2[nH]nc3c2CCc2ccccc2-3)c1O`, the “activity change, negative = inhibition” value is -21.6% (inactive).
Same read-out and setting: next, `CCN1C[C@@H]2[C@@H]3C(=O)N(C)C(=O)[C@@H]3[C@](C)(C1=O)N2C(=O)c1ccccc1`: -7.53% (inactive); `CCn1c2ccccc2c2cc(CN3CCN(Cc4cccc(Cl)c4)CC3)ccc21`: 1.46% (inactive); `Cc1ccc(OCc2nc(C#N)c(N3CCCC3)o2)cc1`: -20.5% (inactive).
The same measure, in the same setting: next, `C/C(CC(=O)Nc1ccc(C)cc1C)=N\NC(=O)C(C)C`: -7.5% (inactive).
For the compound `O=C(NCCS(=O)(=O)NCc1ccc(F)cc1)c1ccccc1`, the “activity change, negative = inhibition” value is 3.15% (inactive).
On the same count and under the same terms, next, `CC1Cc2nc(SCC(=O)Nc3ccccc3F)n(C)c(=O)c2S1` (centres undefined): -23.4% (inactive).
Turning to `CCCc1cc(=O)[nH]c(SCC(=O)Nc2ccc(C(=O)Nc3ccccc3OC)cc2)n1`, the “activity change, negative = inhibition” value is -28.8% (inactive).
Regarding `CCn1c2ccccc2c2cc(NC(=O)COC(=O)c3cc(S(=O)(=O)N4CCCCC4)ccc3Cl)ccc21`, the “activity change, negative = inhibition” value is -25.8% (inactive).
The same measure, in the same setting: next, `CC(=O)c1cccc(NC(=O)COc2ccc(S(=O)(=O)N3CCOCC3)cc2)c1`: -4.98% (inactive); `CCC(=O)N1CCc2cc(S(=O)(=O)NC(C(=O)Nc3ccc(C(C)=O)cc3)C(C)C)ccc21` (centres undefined): 13.1% (inactive); `NS(=O)(=O)c1ccc(CCNC(=O)NC2CCCCC2)cc1`: 2.98% (inactive).
For the compound `CCOC(=O)c1ccc(NC(=O)C2CC(=O)NC(=Nc3ccc(C)c(C)c3)S2)cc1` (centres undefined), the “activity change, negative = inhibition” value was 2.13% (inactive).
The same measure, in the same setting: to `O=C(NCCC1=CCCCC1)c1ccc2c(c1)N(Cc1ccccc1F)C(=O)c1ccccc1S2(=O)=O` belongs 17.8% (inactive); to `CCOC(=O)c1c(-c2ccc(OC)cc2)oc2ccc(OCc3ccc(C(=O)OC)cc3)cc12`, -9.39% (inactive).
As for `COc1ccc2ccccc2c1/C=N/NC(=O)c1cc(C)[nH]n1`, the “activity change, negative = inhibition” value is 10.1% (inactive).
As for `CCN1/C(=C/c2ccc3ccc(C)cc3[n+]2CC)Sc2ccccc21`, the Potency was 13 µM (active).
Consider `CC1CC(C)CN(S(=O)(=O)c2ccc(C(=O)NN3CCOCC3)cc2)C1` (centres undefined), for which the “activity change, negative = inhibition” value is -13.9% (inactive).
On to `Cc1ccc(NC(=O)CCCNC(=O)c2ccc(Cl)cc2)cc1S(=O)(=O)N1CCCCC1`, for which the Potency is 16.4 µM (active).
As for `O=c1c2ccccc2n(Cc2cccc(Cl)c2)c(=O)n1Cc1ccccc1`, the activity change, negative = inhibition is -5.53% [at 9.27 µM] (inactive).
As to `CC(C)n1ncc2c(C(=O)NCc3ccccc3CN(C)C)cc(C3CC3)nc21`, the “activity change, negative = inhibition” value is -4.86% (inactive).
Turning to `CCN(CC)C(=O)[C@H]1C[C@H](CC(=O)NCC23CC4CC(CC(C4)C2)C3)C(=O)N2CCc3c([nH]c4cc(CCC(=O)N(C)C)ccc34)[C@]12C`, the “activity change, negative = inhibition” value was 3.36% (inactive).
In the case of `CN(C)c1ccc(Nc2c3c4c(cccc4n(C)c2=O)C(=O)c2ccccc2-3)cc1`, the Potency was 8.2 µM (active).
In the case of `CCOc1ccc(/C=C(/C#N)c2nnc(N3CCOCC3)n2-c2ccccc2)cc1OC`, the “activity change, negative = inhibition” value is 3.02% (inactive).
As to `CCN1/C(=C/C(=S)Nc2ccccc2)Sc2ccccc21`, the Potency was 6.51 µM (active).
Turning to `COc1ccc(CCNC(=O)COc2cc(C)cc3oc(=O)c(C)c(C)c23)cc1OC`, the “activity change, negative = inhibition” value was -9.86% (inactive).
With `O=C(C1CCCN(S(=O)(=O)c2ccccc2)C1)N1CCN(c2ccc(F)cc2)CC1` (centres undefined), the Potency is 23.1 µM (active).
As for `O=[N+]([O-])c1ccc(S(=O)(=O)N2CCN(c3nc(-c4ccccc4)nc4ccccc34)CC2)cc1`, the “activity change, negative = inhibition” value was -12.6% (inactive).
`O=C(NNC(=O)c1ccccc1O)c1ccccc1O`: the “activity change, negative = inhibition” value is -25.8% (inactive).
With `CC1C(C)N(C(=O)CCl)c2ccccc2N1C(=O)CCl` (centres undefined), the Potency is 18.4 µM (active).
With `COC(=O)c1cccc(N2C(=O)C3C4C=CC(CC4)C3C2=O)c1` (centres undefined), the “activity change, negative = inhibition” value is 0.177% (inactive).
Take `CCOC(=O)c1cccc(NS(=O)(=O)c2c(C(=O)N3CCCCCC3)c(C)n(C)c2C)c1`: the “activity change, negative = inhibition” value was 5.58% (inactive).
The same measure, in the same setting: next, `COc1ccc(NC(=O)CN2CCCN(Cc3ccccc3)S2(=O)=O)cc1`: 13.6% (inactive).
